Phagocyt inh: inhibitors of macrophage phagocytosis, primary screen, imaging, J774A.1 cells, IgG beads. J774A.1 macrophage IgG-bead phagocytosis. 110,000 compounds, 0.07% hits. inhibition, % at 5 µM;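 active = inhibition above the mean of the plate negative controls plus 5 SD, cut at about 13% in these data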;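 also: phagocytic index as fraction of beads internalized from green versus red external bead signal; plate controls were DMSO negative control for no effect and cytochalasin-D positive control for full effect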
MRP1 act: H69AR viability gain despite doxorubicin, primary screen, MRP-1 activator project, H69AR cells, CellTiter-Glo | viability rescue | viability increase, % at 10 µM | 140,000 compounds, 0.61% hits;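 active = viability gain under doxorubicin at or above a set limit, the compound median plus 3 SD, cut at about 4.7% in these data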;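 also: MRP-1 overexpressing cells given doxorubicin 25 µM after compound pretreatment; 18-22 h compound pretreatment then 72 h with doxorubicin before readout; 0% = doxorubicin-only wells and 100% = vehicle-treated cells without doxorubicin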
MRP reversal: reversal of MRP1-mediated doxorubicin resistance, primary screen, H69AR cells, doxorubicin co-treatment; 85,000 compounds, 0.04% hits; differential viability (reversal), % at 10 µM; H69AR cells + 2 uM doxorubicin, CellTiter-Glo, 72 h;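 active = viability drop by adding the cancer drug above about 55%, with treated viability meeting a 40% cutoff, limit read from the data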;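 also: viability without doxorubicin minus viability with 2 µM doxorubicin for each compound; larger differential means the compound sensitizes cells more to doxorubicin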
The depositor's hits bear a star; . = no result given. Only some compounds are listed: those with a hit (about 0.72% of all), similar ones and a draw of the others.

SMILES | Phagocyt inh | MRP1 act | MRP reversal
COc1ccc(N=C(NN)c2ccc3ccccc3n2)cc1 | -3 | -3 | .
Cc1c(C(=O)NCCCN2CCOCC2)oc2c1C1(CCC2)SCCS1 | 0 | -2 | .
CCOC(=O)C1=C(C)N=c2s/c(=C\c3ccc(OC(C)=O)cc3)c(=O)n2C1/C=C/c1ccccc1 (configuration not stated) | -2 | 6.7* | .
CN1CCN(C(=O)c2cnn3c(C(F)(F)F)cc(-c4cccs4)nc23)CC1 | -3 | -2 | .
Cc1ccc(CSCc2nnc(SCC(=O)N3CCN(c4ccccc4)CC3)n2C)cc1 | 0 | 5.0* | .
COc1cc2nc(NC(=O)c3ccc(Cl)cc3)[nH]c(=O)c2cc1OC | 0 | 0 | 1
Cc1ccc(C2CC(C(F)(F)F)n3nc(C(=O)NCc4c(C)nn(C)c4C)c(Cl)c3N2)cc1 (configuration not stated) | -1 | 6.4* | .
O=C(Cn1nnc2ccccc2c1=O)NCCc1ccc(F)cc1 | 0 | 0 | .
COc1ccc(-c2ocnc2C(=O)Nc2ccccc2N2CCCCC2)cc1 | 0 | 7.2* | -13
Cc1ccccc1S(=O)(=O)Nc1nc2ccccc2nc1N1CCc2ccccc2C1 | -4 | -3 | .
Cc1ccc(NC(=O)c2ccc3c(c2)N(CC(=O)N2CCCCC2)C(=O)C(C)(C)O3)cc1 | 0 | -5 | -24
CCOc1ccccc1N(CC(=O)O)S(=O)(=O)c1ccccc1 | 2 | 4.8* | -5
Cc1csc(C(C#N)C(=O)c2cc3ccccc3o2)n1 (configuration not stated) | . | 6.1* | -15
Cc1c(Cl)cnc(NC(=O)COC(=O)CCc2nc3ccccc3s2)c1Cl | -8 | 1 | .
O=c1c(-c2nnc(SCc3ccc(Cl)cc3)o2)cccn1Cc1ccccc1 | . | 5.4* | .
CCn1c(CSCc2ccc(F)cc2)nnc1SCC(=O)N1CCN(c2ccccc2)CC1 | 0 | 1 | .
Cc1ccc(C)c2sc(NC(=O)c3ccc(N4CCCCC4)c([N+](=O)[O-])c3)nc12 | . | 6.7* | .
CCOC(=O)C1=C(C)N=c2s/c(=C\c3ccc(OC(C)=O)c(OCC)c3)c(=O)n2C1/C=C/c1ccccc1 (configuration not stated) | 4 | -2 | .
Cc1cccc(NC(=O)Cn2c(=O)n(Cc3ccco3)c(=N)c3c4c(sc32)COC(C)(C)C4)c1 | -1 | 9.4* | -2
C/C(=N\NC(=O)C(N)=O)c1ccc(Br)cc1 | -3 | -3 | .
O=C(O)c1ccc(N/N=C/c2ccc(F)c(F)c2)cc1 | 4 | 7.3* | .
O=C(Nc1ccccn1)c1cc2ccccc2o1 | . | -5 | -19
Cc1ccc(C)c(C(=O)COC(=O)c2cc([N+](=O)[O-])ccc2NCCO)c1 | -14 | 2 | .
CCOC(=O)Cc1csc(NC(=O)c2c(-c3ccccc3)noc2C)n1 | 1 | 4.9* | 7
CC(NC(=O)CCC1COc2ccccc2O1)c1ccccc1 (configuration not stated) | . | -2 | 18
SMILES | Phagocyt inh | MRP1 act | MRP reversal
O=C(NNc1nc2cc3c(cc2s1)OCO3)c1cccc(F)c1 | . | -2 | .
Cc1cc(NC(=O)CCN2C(=O)c3ccccc3C2=O)no1 | 1 | -1 | -5
O=C1c2cccc3cccc(c23)C(=O)N1CCN1CCN(CC(O)COc2ccccc2)CC1 (configuration not stated) | 1 | 5.0* | .
Fc1ccccc1Nc1nc(-c2ccncc2)nc2ccccc12 | -1 | -3 | .
CCc1ccc(NC(=O)COC(=O)c2ccc(Cl)c(S(=O)(=O)N3CCCCCC3)c2)cc1 | -13 | -1 | .
COc1cccc(/C=N/NC(=O)CNC(=O)C2COc3ccccc3O2)c1O (configuration not stated) | -8 | 9.6* | .
COc1ccc(C(=O)NCc2ccc3c(c2)OCO3)cc1S(=O)(=O)N(C)Cc1ccccc1 | . | 7.3* | .
Cc1cc(/C=C2\SC(=S)NC2=O)c(C)n1C | 1 | 5.5* | .
CCOC(=O)COc1ccc(S(=O)(=O)N2CCN(c3ccccc3)CC2)cc1 | -4 | 0 | .
CCOC(=O)c1sc(NC(=O)Nc2ccccc2)cc1C | -6 | -4 | .
CCn1cc(CNC(=O)/C=C/c2ccc([N+](=O)[O-])cc2)cn1 | -3 | 1 | .
Cc1ccc(NC(=O)COC(=O)C2CC3C=CC2C3)cc1S(=O)(=O)N1CCCCC1 (configuration not stated) | -5 | -2 | .
CC(=O)Nc1ccc(S(=O)(=O)N(C)CC(=O)OCC(=O)c2cc(C)n(-c3ccc4c(c3)OCO4)c2C)cc1 | -11 | -1 | .
CCC(NC(=O)/C(=C\c1ccc2c(c1)OCO2)NC(C)=O)C(=O)O (configuration not stated) | -8 | 0 | .
O=C(NNC1=C(C(=O)C(F)(F)F)CCC1)c1ccc(Cl)cc1 | -2 | 6.4* | -28
CCCCOc1ccc(/C=C/C(=O)Nc2ccc([N+](=O)[O-])cc2C)cc1 | -1 | 5.8* | .
COc1ccc(CCNC(=O)C(C)Sc2ccc(C)cc2)cc1OC (configuration not stated) | -5 | 0 | .
COC(=O)c1sc(NC(=O)c2oc3ccccc3c2C)nc1C | 0 | -4 | -9
O=C(NCc1ccccn1)c1cn(CCc2ccccc2)nn1 | 0 | 0 | 57*
CCC(C)/C(C)=N/NC(=O)c1ccc(CSc2nc3ccccc3s2)cc1 (configuration not stated) | -3 | -3 | .
CSC(=Nc1cccc(C)c1)NC#N | -3 | -3 | .
O=C(Nc1nc(=O)n(C(=O)C2CC2)s1)c1ccccc1 | 0 | 6.8* | .
CC/C(=N\NC(=O)c1ccc(N(C)C)cc1)c1ccccc1 | 0 | 1 | .
CCc1nnc(NC(=O)c2ccc(S(=O)(=O)N3CCCCC3C)cc2)s1 (configuration not stated) | 0 | 1 | 24
Cc1cc(C)c(C(=O)COC(=O)CCNS(=O)(=O)c2c(Cl)cccc2Cl)cc1C | -5 | -2 | .
SMILES | Phagocyt inh | MRP1 act | MRP reversal
O=C(NCCc1ccc2c(c1)OCCO2)c1cccc(F)c1 | -6 | 0 | .
O=C1CC(N2CCC(c3nc4ccccc4o3)CC2)C(=O)N1c1cc(Cl)cc(Cl)c1 (configuration not stated) | 1 | 8.2* | 5
Cc1ccc(C(=O)Nc2nc(=O)n(C(=O)C3CC3)s2)cc1 | -1 | 1 | .
CCCCNc1nc(-c2ccccc2)cc(C(F)(F)F)c1C(N)=O | . | -4 | -8
COc1ccccc1-c1cc(C(=O)NC(C)C)no1 | . | -2 | 7
Cn1c(=O)n(C/C=C/c2ccccc2)c(=O)c2c1nc1n2CCCN1Cc1ccccc1 | 4 | 3 | 28
COc1ccc(C(=O)NCc2ccccc2)cc1S(=O)(=O)N1CCCc2ccccc21 | . | 5.4* | .
O=c1cc(-c2ccccc2Cl)oc2c([N+](=O)[O-])c(O)cc(O)c12 | . | 6.5* | .
CC(/C=C1\SC(=O)N(CC(=O)Nc2cccc(O)c2)C1=O)=C\c1ccccc1 | 0 | 4 | .
O=C(CCCC(=O)OCC(Cl)=C(Cl)Cl)Nc1ccc(F)cc1 | -6 | 2 | .
O=C1NC(=O)C2(COC3(CCCC3)OC2)S1 | -2 | 4.8* | -1
COC(=O)C1=C(C(=O)OC)C(c2ccccc2O)c2sc(=O)[nH]c2S1 (configuration not stated) | 9 | -2 | .
CCc1nnc(NC(=O)c2ccncc2)s1 | -1 | 1 | 4
Cc1nn(Cc2c(F)c(F)c(F)c(F)c2F)c(C)c1NC(=O)c1ccc(COc2ccccc2Cl)o1 | . | 2 | .
O=C(N/N=C/c1ccccc1O)C1(O)c2ccccc2-c2ccccc21 | . | 1 | .
CCCNC(=O)c1nc2ncc(Br)cn2n1 | 0 | 0 | -5
